Data as given in PubChem BioAssay AID651650 (Sanford-Burnham Center for Chemical Genomics, 2012).

These molecules were tested against Neuropilin-1 (Homo sapiens) (UniProt O14786) (assay: NRP-1 b1b2 CendR peptide binding inhibitors, dose response, biochemical, FP and AlphaScreen panel (AID 651650)). Conditions: NRP-1 b1b2 / RPARPAR peptide binding, FP or AlphaScreen; run 1, at 100 µM (top of the series).
Chain of Neuropilin-1 (Homo sapiens) (O14786 whole entry, looked up): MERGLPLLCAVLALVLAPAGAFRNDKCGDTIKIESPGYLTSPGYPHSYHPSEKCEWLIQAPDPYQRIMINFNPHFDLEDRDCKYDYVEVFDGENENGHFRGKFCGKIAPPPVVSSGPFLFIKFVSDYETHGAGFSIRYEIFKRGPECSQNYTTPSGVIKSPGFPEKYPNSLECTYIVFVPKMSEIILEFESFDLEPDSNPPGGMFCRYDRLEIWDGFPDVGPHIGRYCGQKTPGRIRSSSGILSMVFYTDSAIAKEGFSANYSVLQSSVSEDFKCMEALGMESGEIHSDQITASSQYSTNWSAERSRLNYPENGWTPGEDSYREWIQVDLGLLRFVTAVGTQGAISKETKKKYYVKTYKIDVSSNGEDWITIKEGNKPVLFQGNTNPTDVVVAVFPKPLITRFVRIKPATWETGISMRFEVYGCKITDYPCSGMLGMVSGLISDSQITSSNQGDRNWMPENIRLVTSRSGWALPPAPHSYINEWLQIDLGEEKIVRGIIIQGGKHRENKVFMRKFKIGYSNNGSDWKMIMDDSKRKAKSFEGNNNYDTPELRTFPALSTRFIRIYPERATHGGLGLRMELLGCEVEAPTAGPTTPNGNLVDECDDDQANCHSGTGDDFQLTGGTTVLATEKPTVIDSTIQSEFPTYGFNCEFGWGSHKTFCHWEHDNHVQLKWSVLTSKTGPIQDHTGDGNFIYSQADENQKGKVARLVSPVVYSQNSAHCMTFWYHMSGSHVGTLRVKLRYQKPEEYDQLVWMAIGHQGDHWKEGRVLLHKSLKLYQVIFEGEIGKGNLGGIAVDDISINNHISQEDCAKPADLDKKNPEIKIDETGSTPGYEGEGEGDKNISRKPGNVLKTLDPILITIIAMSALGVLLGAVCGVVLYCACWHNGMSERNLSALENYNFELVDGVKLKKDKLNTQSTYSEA

Row | SMILES | inhibition
1 | CCc1ccc(C2CC(=O)N(c3cccc(F)c3)C3=C2C(=O)OC3)cc1 (centres undefined) | 33.7%
2 | CCCS(=O)(=O)N1CCC(Cc2ccc(OC)cc2)(C(=O)OCC)CC1 | -57.8%
3 | Cc1ccc(C(=O)N2CCN(C34CC5CC(CC(C5)C3)C4)CC2)o1 | 57.6%
4 | COc1ccc(OCC(=O)O/N=C(\N)Cc2ccc(Cl)cc2Cl)cc1 | 61.1%
5 | CCOC(=O)C(NC(=O)CC(C)C)(Nc1sc(C)c(CC)c1C#N)C(F)(F)F (centres undefined) | -7.38%
6 | CC(=O)c1cccc(S(=O)(=O)N2CCC(C(=O)O)(c3ccccc3)CC2)c1 | 49.1%
7 | COc1ccc(C(=O)N2CCC(C(=O)NCc3ccccn3)CC2)cc1 | 20.9%
8 | CCOC(=O)c1cnc(-c2ccccc2)nc1Oc1ccc(OC)cc1 | 99.5%
9 | FC(F)(F)C1CC(c2cccs2)Nc2ncnn21 (centres undefined) | 46%
10 | CCOC(=O)C1=CCN(S(=O)(=O)c2ccccc2Br)C1c1ccccc1 (centres undefined) | 35.1%
11 | CCc1ccccc1NC(=O)c1ccccc1N1C(=O)C2C3C=CC(C3)C2C1=O (centres undefined) | 21.3%
12 | Fc1cnc(N2CCOCC2)nc1N1CCOCC1 | 49%
13 | CCCCc1ccc(S(=O)(=O)N2CCC3(CC2)OCCO3)cc1 | 16.7%
14 | CCn1c(=O)c(C(=O)NCCNCCO)c(O)c2ccccc21 | 26.5%
15 | O=C(NCc1ccccc1)c1ccc(N2CCC3(CC2)CC(c2ccc(Cl)cc2)=NO3)c([N+](=O)[O-])c1 | 69.3%
16 | NC(=O)C(c1ccc(Cl)cc1Cl)c1ncc(C(F)(F)F)cc1Cl (centres undefined) | 88.6%
17 | C=C1CCN(C(C(=O)OC)C(C)C)S(=O)(=O)c2ccc(F)cc21 (centres undefined) | 68%
18 | COc1cc(C(=O)Nc2cc3c(cc2N2CCCCC2)n(C)c(=O)n3C)cc(OC)c1OC | 57.1%
19 | CCOC(=O)/C=C/COc1ccccc1[N+](=O)[O-] | 29.2%
20 | O=C(COc1ccc(S(=O)(=O)N2CCCC2)cc1)Nc1ccc2c(c1)OCCO2 | 34%

Row | SMILES | inhibition
21 | c1ccc2c(CNc3ccc(CNc4ncn[nH]4)cc3)cccc2c1 | 25.6%
22 | O=C(Cc1ccc(F)cc1)N1CCN=C1SCc1ccc([N+](=O)[O-])cc1 | 18.7%
23 | O=C1CCC[C@@H]2Cc3nc4cc5c(cc4cc3[C@@H]3CCN1[C@H]23)OCO5 | 30.9%
24 | Cc1cccc(NC(=O)c2ccc(OCc3c(C)noc3C)cc2)c1 | 93.6%
25 | CN(C)Cc1cc(C(F)(F)F)ccc1C(O)(c1ccccc1)c1ccccc1 | -5.25%
26 | O=C(CCCNC(=O)/C(=C\c1ccc(F)cc1)NC(=O)c1ccccc1)OCc1ccccc1 | -33%
27 | CNC(=O)Nc1ccccc1C(=O)NCc1ccccc1 | 25.7%
28 | O=C(O)CSc1nnc(-c2ccc(Cl)cc2Cl)n1-c1ccc(Cl)cc1 | 74.1%
29 | CSc1ncccc1C(=O)OCC(=O)NC1CCCCC1 | 56.7%
30 | CCCn1c(C)cc(C(=O)CSc2nc3nc(C)cc(C)n3n2)c1C | 5.46%
31 | CC(=O)NCCNc1nc(NC(C)C)nc2ccsc12 | -4.88%
32 | CCn1c(N)c(C(=O)NCc2cccnc2)sc1=S | 100%
33 | CCN(Cc1ccncc1)C(=O)c1cc(COc2ccc(F)cc2F)on1 | 18.1%
34 | CC(C)(C)n1nc(-c2ccc(F)cc2)c2c(N)ncnc21 | 39.3%
35 | CCCNC(=O)[C@H]1N2C(=O)c3c(ccc(OC)c3OC)C2SC1(C)C (some centres undefined) | 51.5%
36 | O=C(Cn1cccc1C(=O)c1ccccc1)NCCC1=CCCCC1 | 94.3%
37 | COc1ccc(C(C(=O)NC(C)(C)C)N(C(=O)CCC(=O)Nc2cc(C)on2)c2c(C)cccc2C)cc1 (centres undefined) | 42.7%
38 | O=C1c2cc([N+](=O)[O-])cc3cc([N+](=O)[O-])cc(c23)C(=O)N1c1ccccn1 | 17.2%
39 | O=C(O)c1cc(NCc2ccc(F)cc2)ccc1N1CCOCC1 | 46.8%
